Data published in PubChem BioAssay (NCATS).
Records with an inconclusive call do not appear. The source made the active and inactive calls. Calls come from the whole dose curve; as a rule, active = well fitted cell-killing curve with a large enough effect; inconclusive = small, poorly fitted or top-dose-only effect, or effect the other way; inactive = no such curve, though single readings can be large or run the other way.

Experiment: Quantitative High-Throughput drug screen in 47 multiple myeloma cell lines against the NCATS MIPE library collection: U266_ATCC cell viability assay (AID 1919864); note: nearly all actives have a fitted effect of over 35% in size;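 for viability (% of DMSO control): 0% = media-only wells without cells and 100% = DMSO-only wells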
Conditions: U266 myeloma viability, CellTiter-Glo ATP luminescence, 48 h; series mostly up to 45.8 µM
In short: (§1)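 Inhibition of viability over 48 h was scored by ATP content (CellTiter-Glo) in 500-cell wells. Zero and full viability were defined by media-only and DMSO-only wells.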
Potency is the fitted concentration of half-maximal effect.

SMILES	Potency	viability (% of DMSO control)
CCC(C(=O)O)C1CCC(C)C(C(C)C(O)C(C)C(=O)C(CC)C2OC3(C=CC(O)[C@@]4(CC[C@](C)(C5CC[C@@](O)(CC)C(C)O5)O4)O3)C(C)CC2C)O1 (some centres undefined)	5.26 µM (active)	–
CC(=O)[C@]1(O)Cc2c(O)c3c(c(O)c2[C@@H](O[C@H]2C[C@H](N)[C@@H](O)[C@H](C)O2)C1)C(=O)c1ccccc1C3=O	0.264 µM (active)	–
COc1cc(C=CC(=O)CC(=O)C=Cc2ccc(O)c(OC)c2)ccc1O	34 µM (active)	–
CN(CC(=O)N(Cc1ccc(C2CCCCC2)cc1)c1ccc(C(=O)O)c(O)c1)S(=O)(=O)c1c(F)c(F)c(F)c(F)c1F	13.2 µM (active)	–
CC(C)(C)[C@H](NC(=O)c1ccc(N)c(Cl)c1)C(=O)N1CCC[C@@H]1C(=O)N[C@H](C#N)CC(=O)O	–	129% [at 3.51 µM] (inactive)
Cn1cnc(=N)c2[nH]cnc21	0.235 µM (active)	–
COc1ccc2c(c1OC)C(=O)OC2[C@H]1c2c(cc3c(c2OC)OCO3)CCN1C (some centres undefined)	1.66 µM (active)	–
C#C[C@]1(O)CC[C@@H]2[C@@H]3CCC4=CC(=O)CC[C@@H]4[C@H]3CC[C@@]21CC	inactive	–
COc1ccc(S(=O)(=O)Nc2cccnc2Nc2ccc(O)cc2)cc1	1.05 µM (active)	–
C=C(C)[C@@H]1CC[C@]2(C(=O)O)CC[C@]3(C)[C@H](CC[C@@H]4[C@@]5(C)CC[C@H](O)C(C)(C)[C@@H]5CC[C@]43C)[C@@H]12	inactive	–
CC(=O)OCC(=O)[C@@]1(O)CC[C@H]2[C@@H]3CCC4=CC(=O)CC[C@]4(C)[C@@H]3C(=O)C[C@@]21C	inactive	–
CC(=O)SCC(Cc1ccccc1)C(=O)NCC(=O)OCc1ccccc1 (centres undefined)	1.32 µM (active)	–
CCOc1cc2ncc(C#N)c(Nc3ccc(OCc4ccccn4)c(Cl)c3)c2cc1NC(=O)C=CCN(C)C	13.2 µM (active)	–
C=CC(=O)N1CCc2ccc(-n3c(=O)ccc4cnc5ccc(-c6cnn(C)c6)cc5c43)cc21	3.32 µM (active)	–
NC[C@H]1O[C@H](O[C@H]2[C@@H](O)[C@@H](O[C@H]3O[C@H](CO)[C@@H](O)[C@H](N)[C@@H]3O)[C@H](N)C[C@@H]2N)[C@H](N)C[C@H]1O	inactive	–
N#CNC(=NCCCCCCOc1ccc(Cl)cc1)Nc1ccncc1	18.7 µM (active)	–
C[C@H]1COc2c(N3CCN(C)CC3)c(F)cc3c(=O)c(C(=O)O)cn1c23	inactive	–

SMILES	Potency	viability (% of DMSO control)
Oc1cc(-c2nc(-c3ccccc3)[nH]c2-c2ccncc2)ccc1Cl	16.6 µM (active)	–
O=c1[nH]c(=O)n([C@H]2C[C@@H](O)[C@@H](CO)O2)cc1C=CBr	inactive	–
COC[C@H](NC(=O)c1cnc(C)s1)C(=O)N[C@@H](COC)C(=O)N[C@@H](Cc1ccccc1)C(=O)[C@@]1(C)CO1	0.0743 µM (active)	–
CN(C)CCN1C(=O)c2cccc3cc(N)cc(c23)C1=O	18.7 µM (active)	–
CCNC(=O)Nc1ccc(-c2nc3c(c(N4CCOC[C@H]4C)n2)CCN(C2COC2)C3)cc1	6.62 µM (active)	–
COc1cc([C@@H]2c3cc4c(cc3[C@@H](O[C@@H]3O[C@@H]5CO[C@@H](c6cccs6)O[C@@H]5[C@H](O)[C@@H]3O)[C@H]3COC(=O)[C@H]23)OCO4)cc(OC)c1O	14.8 µM (active)	–
CCOC(=O)[C@H](CCc1ccccc1)N[C@@H](C)C(=O)N1[C@@H](C(=O)O)C[C@H]2CCC[C@@H]21	8.33 µM (active)	–
CC(C)c1cnn2c(NCc3ccccc3)cc(NCCCCCCN)nc12	2.64 µM (active)	–
O=C(CCCCCCC(=O)Nc1cccnc1)NO	4.69 µM (active)	–
O=c1ccn([C@@H]2O[C@H](CO)[C@H](O)[C@@H]2F)c(=O)[nH]1	5.9 µM (active)	–
NC(=O)N1CCC(CC(=O)N2CCC([C@H]3c4ncc(Br)cc4CCc4cc(Cl)cc(Br)c43)CC2)CC1	18.7 µM (active)	–
CC(C)NC[C@@H](C(=O)N1CCN(c2ncnc3c2[C@H](C)C[C@H]3O)CC1)c1ccc(Cl)cc1	18.7 µM (active)	–
C[C@H](NCc1ccc(OCc2cccc(F)c2)cc1)C(N)=O	7.43 µM (active)	–
O=C(c1ccc(F)cc1)N1CCC[C@H](c2nc(-c3ccc(F)cc3)no2)C1	inactive	–
COc1cccc2c1C(=O)c1c(O)c3c(c(O)c1C2=O)C[C@@](O)(C(=O)CO)C[C@@H]3O[C@H]1C[C@H](N)[C@H](OC2CCCCO2)[C@H](C)O1 (some centres undefined)	2.35 µM (active)	–
Nc1nc(N)c2nc(-c3cccc(O)c3)c(-c3cccc(O)c3)nc2n1	18.7 µM (active)	–

Experiment: Quantitative High-Throughput drug screen in 47 multiple myeloma cell lines against the NCATS MIPE library collection: XG6_PLB cell viability assay (AID 1919865); note: nearly all actives have a fitted effect of over 40% in size;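 for viability (% of control): 100% = DMSO-only wells and 0% = media-only wells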
Conditions: XG6 myeloma viability, CellTiter-Glo ATP luminescence, 48 h; series mostly up to 45.8 µM
In short: as §1

SMILES	Potency	viability (% of control)
Cc1cc(O)c2c(c1)C(=O)c1cccc(O)c1C2=O	inactive	–
CCC(C(=O)O)C1CCC(C)C(C(C)C(O)C(C)C(=O)C(CC)C2OC3(C=CC(O)[C@@]4(CC[C@](C)(C5CC[C@@](O)(CC)C(C)O5)O4)O3)C(C)CC2C)O1 (some centres undefined)	3.32 µM (active)	–
CC(=O)[C@]1(O)Cc2c(O)c3c(c(O)c2[C@@H](O[C@H]2C[C@H](N)[C@@H](O)[C@H](C)O2)C1)C(=O)c1ccccc1C3=O	0.235 µM (active)	–
COc1cc(C=CC(=O)CC(=O)C=Cc2ccc(O)c(OC)c2)ccc1O	10.8 µM (active)	–
CN(CC(=O)N(Cc1ccc(C2CCCCC2)cc1)c1ccc(C(=O)O)c(O)c1)S(=O)(=O)c1c(F)c(F)c(F)c(F)c1F	4.69 µM (active)	–
CC(C)(C)[C@H](NC(=O)c1ccc(N)c(Cl)c1)C(=O)N1CCC[C@@H]1C(=O)N[C@H](C#N)CC(=O)O	–	104% [at 3.51 µM] (inactive)
Cn1cnc(=N)c2[nH]cnc21	0.132 µM (active)	–
COc1ccc2c(c1OC)C(=O)OC2[C@H]1c2c(cc3c(c2OC)OCO3)CCN1C (some centres undefined)	0.0469 µM (active)	–
C#C[C@]1(O)CC[C@@H]2[C@@H]3CCC4=CC(=O)CC[C@@H]4[C@H]3CC[C@@]21CC	inactive	–
C=C(C)[C@@H]1CC[C@]2(C(=O)O)CC[C@]3(C)[C@H](CC[C@@H]4[C@@]5(C)CC[C@H](O)C(C)(C)[C@@H]5CC[C@]43C)[C@@H]12	2.96 µM (active)	–
CC(=O)OCC(=O)[C@@]1(O)CC[C@H]2[C@@H]3CCC4=CC(=O)CC[C@]4(C)[C@@H]3C(=O)C[C@@]21C	inactive	–
CC(=O)SCC(Cc1ccccc1)C(=O)NCC(=O)OCc1ccccc1 (centres undefined)	1.05 µM (active)	–
C[C@H](CCC(=O)O)[C@H]1CC[C@H]2[C@@H]3[C@H](O)C[C@@H]4C[C@H](O)CC[C@]4(C)[C@@H]3CC[C@]12C	inactive	–
CCOc1cc2ncc(C#N)c(Nc3ccc(OCc4ccccn4)c(Cl)c3)c2cc1NC(=O)C=CCN(C)C	0.0187 µM (active)	–
C=CC(=O)N1CCc2ccc(-n3c(=O)ccc4cnc5ccc(-c6cnn(C)c6)cc5c43)cc21	2.96 µM (active)	–
NC[C@H]1O[C@H](O[C@H]2[C@@H](O)[C@@H](O[C@H]3O[C@H](CO)[C@@H](O)[C@H](N)[C@@H]3O)[C@H](N)C[C@@H]2N)[C@H](N)C[C@H]1O	inactive	–
N#CNC(=NCCCCCCOc1ccc(Cl)cc1)Nc1ccncc1	18.7 µM (active)	–
C[C@H]1COc2c(N3CCN(C)CC3)c(F)cc3c(=O)c(C(=O)O)cn1c23	inactive	–

SMILES	Potency	viability (% of control)
Oc1cc(-c2nc(-c3ccccc3)[nH]c2-c2ccncc2)ccc1Cl	2.35 µM (active)	–
O=c1[nH]c(=O)n([C@H]2C[C@@H](O)[C@@H](CO)O2)cc1C=CBr	inactive	–
COC[C@H](NC(=O)c1cnc(C)s1)C(=O)N[C@@H](COC)C(=O)N[C@@H](Cc1ccccc1)C(=O)[C@@]1(C)CO1	0.059 µM (active)	–
CN(C)CCN1C(=O)c2cccc3cc(N)cc(c23)C1=O	14.8 µM (active)	–
CCNC(=O)Nc1ccc(-c2nc3c(c(N4CCOC[C@H]4C)n2)CCN(C2COC2)C3)cc1	0.935 µM (active)	–
COC(=O)[C@H](CCCN=C(N)N)NS(=O)(=O)c1ccc(C)cc1	11.8 µM (active)	–
COc1cc([C@@H]2c3cc4c(cc3[C@@H](O[C@@H]3O[C@@H]5CO[C@@H](c6cccs6)O[C@@H]5[C@H](O)[C@@H]3O)[C@H]3COC(=O)[C@H]23)OCO4)cc(OC)c1O	0.0469 µM (active)	–
CCOC(=O)[C@H](CCc1ccccc1)N[C@@H](C)C(=O)N1[C@@H](C(=O)O)C[C@H]2CCC[C@@H]21	7.43 µM (active)	–
CC(C)c1cnn2c(NCc3ccccc3)cc(NCCCCCCN)nc12	0.332 µM (active)	–
O=C(CCCCCCC(=O)Nc1cccnc1)NO	11.8 µM (active)	–
COc1cc([C@@H]2c3cc4c(cc3[C@H](O)[C@H]3COC(=O)[C@@H]23)OCO4)cc(OC)c1OC	0.0833 µM (active)	–
O=c1ccn([C@@H]2O[C@H](CO)[C@H](O)[C@@H]2F)c(=O)[nH]1	7.43 µM (active)	–
NC(=O)N1CCC(CC(=O)N2CCC([C@H]3c4ncc(Br)cc4CCc4cc(Cl)cc(Br)c43)CC2)CC1	16.6 µM (active)	–
CC(C)NC[C@@H](C(=O)N1CCN(c2ncnc3c2[C@H](C)C[C@H]3O)CC1)c1ccc(Cl)cc1	1.66 µM (active)	–
C[C@H](NCc1ccc(OCc2cccc(F)c2)cc1)C(N)=O	1.66 µM (active)	–
O=C(c1ccc(F)cc1)N1CCC[C@H](c2nc(-c3ccc(F)cc3)no2)C1	inactive	–
COc1cccc2c1C(=O)c1c(O)c3c(c(O)c1C2=O)C[C@@](O)(C(=O)CO)C[C@@H]3O[C@H]1C[C@H](N)[C@H](OC2CCCCO2)[C@H](C)O1 (some centres undefined)	0.662 µM (active)	–
Nc1nc(N)c2nc(-c3cccc(O)c3)c(-c3cccc(O)c3)nc2n1	3.32 µM (active)	–
